The record followed here is PubChem BioAssay (EPA / NIEHS).

The term AC50 denotes the concentration at which the activity in the assay is half-maximal.

Some structures have more than one record in an assay (separate samples or runs), and their calls can disagree. Active and inactive are the calls of the source. Rule for the calls: active = hit-call score of the fitted dose curve at least 0.9, where 1 is the maximum; inactive = score below 0.9.

Read-out in this experiment: growth arrest and DNA damage 45 (GADD45G), GADD45G (gene 10912)
Kind of experiment: LTEA_HepaRG_GADD45G: Life Technologies and Expression Analysis (LTEA) Assay for growth arrest and DNA damage 45 (GADD45G) using HepaRG (AID 2283499). The note with it: mRNA level, 48 h; actives raise or lower the signal. The protocol:
LTEA_HepaRG is a cell based, multiplexed-readout assay that uses HepaRG, a human liver cell line, with measurements taken at 48 hours after chemical dosing on a 96-well plate.LTEA_HepaRG_GADD45G is one of 102 assay component(s) measured in the LTEA HepaRG cell culture assay. It is a marker of Cell proliferation, survival, death.Data from the assay component LTEA_HepaRG_GADD45G was analyzed into 1 endpoint. This assay endpoint, LTEA_HepaRG_GADD45G, was analyzed with bidirectional fitting relative to DMSO as the negative control and baseline of activity. Using a type of inducible reporter, measures of mRNA induction for gain or loss-of-signal activity can be used to understand regulation of transcription factor activity. To generalize the intended target to other relatable targets, this assay endpoint is annotated to the mutagenicity response intended target family, where the subfamily is Cell proliferation, survival, death.
A total of 1060 chemcials from the ToxCast library were tested in eight-point concentration-response experiments. Cell culture and cytotoxicity assays were conducted at Thermo Fisher Scientific's Custom Services facility (Madison, WI). A single lot of human HepaRG cells (Thermo Fisher Scientific, Frederick, MD) was used for the cell culture experiments. 96-well format collagen type I coated plates of human HepaRG cells were prepared using established methods. Briefly, cryopreserved HepaRG cells were thawed, plated at a density of approximately 100,000 cells/well in HepaRG Thaw, Plate, and General Purpose media (HPRG770, Thermo Fisher Scientific), and incubated for 48 hours. 0.5% DMSO was selected as vehicle control to balance the requisite need of DMSO in HepaRG cultures to maintain differentiation (for example, baseline metabolism, proportions of hepatocytes vs. cholangiocytes), while enabling further hepatic receptor pathway activation (for example, PXR and CAR) in response to chemical exposure. 48 hours after plating, the culture medium was replaced with HepaRG Serum-Free Incudtion Media. Cells were exposed to each test chemical in duplicate and maintained in CO2 incubators for another 48 hours. Chemical plates were thawed to room temperature and 200x concentrations of treatment groups were prepared. 8-point conentration-reponse curves were made with the highest exposure at 100 uM, followed by half-log dilutions, all in 0.5% DMSO. Each test plate contained variouse controls, induction positive controls (1mM phenobarbital), cytotoxicity positive controls ([…] aflatoxin B1), vehicle controls (0.5% DMSO), and total lysis controls (0.5% DMSO). Cell morphology images were taken using an Essen IncuCyte FLR automated microscope, with six 96-well plates imaged in about 24 minutes. Images were captured and exported and JPEG files. Spent culture media was transfered to black-well plates for the LDH assay, and remaining media was sorted at -80 C for later use. Cells were treated with RLT buffer and frozen until shipped for gene expression analysis. Total RNA was isolated from the cell suspension in 75 uL of Buffer RLT (Qiagen, Germantown, MD 20874) by Quintiles/Expression Analysis (Durham, NC) using a custom isolation procedure. Total RNA from each plate well was transferred to a preamplification plate. Fluidigm's 96.96 Dynamic ArrayTM (Fluidigm, Amsterdam, the Netherlands) technology was used for gene expression analyses by quantitative reverse transcription polymerase chain reaction (qRT-PCR, performed by Quintiles/Expression Analysis, Durham, NC)89. Standard TaqManTM Assays (Applied Biosystems/ThermoFisher Scientific, Foster City, CA) were used to assess the expression of 93 genes selected based on their selectivity and sensitivity to important hepatic receptors known to be modulated by environmental chemicals; importance in human hepatocyte functionality; and hepatotoxicity. […]
On to `CC(C)N(C(=O)COc1nnc(C(F)(F)F)s1)c1ccc(F)cc1`, for which the outcome was inactive.

Take `O=C(NC(=O)c1c(F)cccc1F)Nc1ccc(OC(F)(F)C(F)OC(F)(F)F)c(Cl)c1` (stereo not given): the molecule was called inactive. Still for that read-out and setting: the entry for `CC(C)(C)C(O)C(Oc1ccc(Cl)cc1)n1cncn1` (stereo not given) is “inactive”. On to `CC(C)(C)C(O)/C(=C\c1ccc(Cl)cc1Cl)n1cncn1` (stereo not given), for which the AC50 is 29.5 µM (active). For the molecule `O=S(=O)(O)C(F)(F)C(F)(F)C(F)(F)C(F)(F)C(F)(F)C(F)(F)C(F)(F)C(F)(F)F`, the concentration at half-maximal activity (AC50) is 5.76 µM (active) and the outcome was inactive.

Consider `CCC(C)Nc1c([N+](=O)[O-])cc(C(C)(C)C)cc1[N+](=O)[O-]` (stereo not given), for which the molecule was classed as inactive. The same measure, in the same setting: the entry for `COc1nn(CSP(=S)(OC)OC)c(=O)s1` is “inactive”; for `COP(=S)(OC)Oc1ccc([N+](=O)[O-])cc1` it is “inactive”; for `O=C(O)COc1ccc(Cl)cc1Cl` it is “inactive”. On the same count and under the same terms, the entry for `CNC(=O)/C=C(\C)OP(=O)(OC)OC` is “inactive”. The same measure, in the same setting: the value for `CCc1ccc(C(=O)NN(C(=O)c2cc(C)cc(C)c2)C(C)(C)C)cc1` was “inactive”. In the case of `O=C(O)C(F)(F)C(F)(F)C(F)(F)C(F)(F)C(F)(F)C(F)(F)C(F)(F)F`, the molecule was classed as inactive.

On to `N#Cc1c(Cl)c(Cl)c(Cl)c(C#N)c1Cl`, for which the molecule was classed as inactive.

As to `CNC(=O)Oc1cccc(N=CN(C)C)c1`, the outcome was inactive. For the molecule `ClC1C(Cl)C(Cl)C(Cl)C(Cl)C1Cl` (stereo not given), the molecule was classed as inactive and the AC50 was 0.488 µM (active).

`C[C@H]1[C@H](c2ccc(Cl)cc2)SC(=O)N1C(=O)NC1CCCCC1`: the AC50 is 72.9 µM (active). For `Cc1[nH]c(=O)n(C(C)(C)C)c(=O)c1Cl`, the molecule was classed as inactive. On the same count and under the same terms, the entry for `Clc1ccccc1-c1nnc(-c2ccccc2Cl)nn1` is “inactive”; for `COP(=S)(OC)Oc1ccc(SC)c(C)c1` it is “inactive”. Turning to `O=[N+]([O-])c1c(Cl)c(Cl)c(Cl)c(Cl)c1Cl`, the molecule was classed as inactive. On the same count and under the same terms, the value for `CC[C@H](C)[C@H]1O[C@]2(C=C[C@@H]1C)C[C@@H]1C[C@@H](C/C=C(\C)[C@@H](O[C@H]3C[C@H](OC)[C@@H](O[C@H]4C[C@H](OC)[C@@H](O)[C@H](C)O4)[C@H](C)O3)[C@@H](C)/C=C/C=C3\CO[C@@H]4[C@H](O)C(C)=C[C@@H](C(=O)O1)[C@]34O)O2` (tested in a mixture with another compound) was “inactive”; that for `O=C1c2ccccc2C(=O)N1SC(Cl)(Cl)Cl` was “inactive”; that for `CCC(C)(NC(=O)c1cc(Cl)c(C)c(Cl)c1)C(=O)CCl` (stereo not given) was “inactive”. `CCN(CC)C(=O)SCc1ccc(Cl)cc1`: the molecule was classed as inactive. On the same count and under the same terms, the entry for `C#CCN1C(=O)COc2cc(F)c(N3C(=O)C4=C(CCCC4)C3=O)cc21` is “inactive”; for `O=C(O)CCCOc1ccc(Cl)cc1Cl` it is “inactive”; for `O=[N+]([O-])/N=C1\NCCN1Cc1ccc(Cl)nc1` it is “inactive”. Regarding `CC1(C)C(C=C(Cl)Cl)C1C(=O)OC(C#N)c1ccc(F)c(Oc2ccccc2)c1` (stereo not given), the molecule was classed as inactive.

Regarding `CCC(C)(C)C(=O)OC1=C(c2ccc(Cl)cc2Cl)C(=O)OC12CCCCC2`, the molecule was called inactive. The same measure, in the same setting: the value for `CNC(=O)CSP(=S)(OC)OC` was “inactive”.

With `CC1(c2ccc(Oc3ccccc3)cc2)OC(=O)N(Nc2ccccc2)C1=O` (stereo not given), the AC50 is 12.3 µM (active).

`O=S1OCC2C(CO1)C1(Cl)C(Cl)=C(Cl)C2(Cl)C1(Cl)Cl` (stereo not given): the concentration at half-maximal activity (AC50) was 88.6 µM (active). With `CN1CSC(=S)N(C)C1`, the call was inactive. With `CCOCN(C(=O)CCl)c1c(C)cccc1CC`, the AC50 was 77.9 µM (active). As to `N#CN`, the outcome was inactive. In the case of `Oc1cc(Cl)ccc1Oc1ccc(Cl)cc1Cl`, the AC50 was 51 µM (active) and the result was inactive. As for `CCCN(CCC)c1c([N+](=O)[O-])cc(C(F)(F)F)cc1[N+](=O)[O-]`, the call was inactive.
